Results filed as inconclusive are left out. A call without a number means that no potency is given here. Active and inactive are the calls of the source. Calls follow the shape of the dose curve; as a rule, active = well fitted cell-killing curve with a large enough effect in the repeat runs; inconclusive = weak or mixed curves, or effect the other way; inactive = flat fitted curve, though single readings scatter.
assay: Caspase-3/7 induction in HepG2 cells by small molecules, qHTS cell viability counter screen (AID 1346981); conditions: CellTiter-Fluor fluorescence, 17 h; series mostly up to 92.4 µM; also: nearly all actives have a fitted effect of over 30% in size
Text: U.S. Tox21 Program National Center for Advancing Translational Sciences [NCATS] NIH Chemical Genomics Center [NCGC] U.S. Environmental Protection Agency [EPA] National Institutes of Environmental Health Sciences [NIEHS] National Toxicology Program [NTP] U.S. Food and Drug Administration [FDA] Tox21 Assay Overview: Apoptosis is a process of programmed cell death and plays a central role in the development of multicellular organisms. It is a highly regulated process and induces cell death by activating caspases, which are the members of cysteine aspartic acid-specific protease (caspase) family. Caspases involved in apoptosis are classified by their mechanism of action as initiator caspases (caspase-2, -8, -9 and -10) and executioner caspases (caspase-3, -6, and -7). Inhibition of apoptosis results in number of cancers, autoimmune diseases, inflammatory diseases and viral infection. To identify small molecule compounds that induce apoptosis, a homogeneous, luminescent Caspase-Glo 3/7 assay was used. Wild type HepG2 cells were used to screen Tox21 libraries for identifying caspase-3/7 activity inducers. Also cytotoxicity of the compounds was tested in parallel by measuring the cell viability using CellTiter-Fluor assay system in the same wells.
Tox21 Assay Protocol Summary: HepG2 cells were dispensed at 2,000 per well in 5uL of culture medium into white solid bottom 1536-well plates (Corning Life Sciences, Corning, NY) using a Multidrop Combi (Thermo Scientific, Waltham, MA) dispenser. The assay plates were incubated at 37 C and 5% CO2 for 5hr, and then 23nL of compounds dissolved in DMSO and positive control were transferred using a Pintool station ([…], San Diego, CA). The assay plates were incubated at 37C and 5% CO2 for 17hr. For cytotoxicity read, after 16hr incubation at 37C, 1uL CellTiter-Fluor reagent (Promega Corporation, Madison, WI) was added to each well of the assay plates using Flying Reagent Dispenser (FRD, Aurora Discovery, San Diego, CA). After 1hr incubation at 37C and 5% CO2, the fluorescence signal was quantified using a ViewLux plate reader (PerkinElmer, Shelton, CT).
Potency is read from the fitted curve at half-maximal effect.

| Structure (SMILES) | Potency | activity change, negative = cytotoxicity |
| --- | --- | --- |
| CCOC(=O)C1=NN(c2ccccc2)C(=O)C1 | inactive | – |
| CC(=O)N(CC(=O)N(C)C)c1ccccc1 | inactive | – |
| CC(O)C1CCCCC1 (stereo not given) | inactive | – |
| CCCCOC(=O)c1ccccc1C(=O)OCC(CC)CCCC (stereo not given) | inactive | – |
| CCOC(=O)C1=C(C)NC(C)=C(C(=O)OC)C1c1cccc([N+](=O)[O-])c1 (stereo not given) | inactive | – |
| CC(C)c1ccccc1C(C)C | inactive | – |
| CCOC(=O)CC(C)C | inactive | – |
| CN(c1nccc(=O)[nH]1)C1CCN(c2nc3ccccc3n2Cc2ccc(F)cc2)CC1 | inactive | – |
| O=C(C(=O)c1ccc(Br)cc1)c1ccc(Br)cc1 | – | 2.21% [at 19 µM] (inactive) |
| COc1ccc(C(C)=O)cc1 | inactive | – |
| O=C(O)c1cn(C2CC2)c2cc(Cl)c(F)cc2c1=O | inactive | – |
| CC/C(=C\C(=N/O)C(N)=O)C(C)[N+](=O)[O-] (stereo not given) | inactive | – |
| NC(N)=NN=C(/C=C/c1ccc([N+](=O)[O-])o1)/C=C/c1ccc([N+](=O)[O-])o1 | 8.41 µM (active) | – |
| COCCO | inactive | – |
| CCCCOC(O)CC (stereo not given) | inactive | – |
| CC1=CCC(C(C)C)C=C1 (stereo not given) | inactive | – |
| CC(C)(C)c1ccc(S)cc1 | inactive | – |
| CC(=O)NCCCS(=O)(=O)O | inactive | – |
| OC(CCN1CCCCC1)(c1ccccc1)C1CCCCC1 (stereo not given) | inactive | – |
| CCCCCCCCN(C)C | inactive | – |

| Structure (SMILES) | Potency | activity change, negative = cytotoxicity |
| --- | --- | --- |
| CC(C)(C)c1cc(CCC(=O)OCC(COC(=O)CCc2cc(C(C)(C)C)c(O)c(C(C)(C)C)c2)(COC(=O)CCc2cc(C(C)(C)C)c(O)c(C(C)(C)C)c2)COC(=O)CCc2cc(C(C)(C)C)c(O)c(C(C)(C)C)c2)cc(C(C)(C)C)c1O | inactive | – |
| CCCCCc1ccc(N)cc1 | inactive | – |
| O=C(CC(=O)c1ccccc1)c1ccccc1 | inactive | – |
| CCCCc1cc2ccccc2c(OCCN(C)C)n1 | inactive | – |
| N#Cc1cc2ccccc2c2ccccc12 | inactive | – |
| O=[N+]([O-])c1cccc(Cl)c1Cl | inactive | – |
| O=C=NC1CCC(CC2CCC(N=C=O)CC2)CC1 (stereo not given) | inactive | – |
| CCc1nn(C2CCCCC2)c2cc(C3(C#N)CCC(C(=O)O)CC3)ccc12 (stereo not given) | 15.4 µM (active) | – |
| Cc1cccc(OCCOc2cccc(C)c2)c1 | inactive | – |
| Nc1ccc(C(=O)N2CC3CC(CN(Cc4ccccc4)C3)C2)cc1 | inactive | – |
| O=C(c1ccccc1)c1ccc2n1CCC2C(=O)O (stereo not given) | inactive | – |
| C#CCOC(=O)[C@@H](C)Oc1ccc(Oc2ncc(Cl)cc2F)cc1 | inactive | – |
| CCCCCCCC/C=C\CCCCCCCC(N)=O | inactive | – |
| Cc1ccc(C(=O)C(C)CN2CCCCC2)cc1 (stereo not given) | inactive | – |
| CCCCOc1cc(C(=O)OCCN(CC)CC)ccc1N | inactive | – |
| N[C@H]1C(O)O[C@H](CO)[C@H](O)[C@@H]1O (stereo not given in full) | inactive | – |
| CCCCC(CC)(CO)CO | inactive | – |
| CN(C)C/C=C(/c1ccc(Br)cc1)c1cccnc1 | inactive | – |
| O=C(c1ccc(O)cc1)c1ccc(O)cc1 | inactive | – |
| Cc1cccc(Oc2ccccc2)c1 | inactive | – |

From PubChem BioAssay (Tox21)
